According to the supplement of paper PMC8728848:
The entries come from a sample that favours the strongest signals as a whole.

Key:
Assay in all cases: glycan array binding signal (z-score within array); higher = stronger binding
Conditions in all cases: glycan notation: IUPAC condensed, linker removed
[1] = target: Fuc(a1-2)Gal(b1-3)GlcNAc(b1-2)Man(a1-3)[Fuc(a1-2)Gal(b1-3)GlcNAc(b1-2)Man(a1-6)]Man(b1-4)GlcNAc(b1-4)[Fuc(a1-6)]GlcNAc
In short: (§1)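 Columns mapping to the same glycan were averaged after glycan names were converted to IUPAC-condensed notation. The data come from 3228 arrays in the Consortium for Functional Glycomics database, limited to those with an available protein sequence. Binding is reported as a within-array Z-score averaged across arrays of one protein sequence and across linkers.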

[2] = target: Fuc(a1-2)Gal(b1-4)Fuc(a1-3)]GlcNAc(b1-2)Man(a1-3)[Fuc(a1-2)Gal(b1-4)[Fuc(a1-3)]GlcNAc(b1-2)Man(a1-6)]Man(b1-4)GlcNAc(b1-4)GlcNAc
In short: as §1

[3] = target: Fuc(a1-2)Gal(b1-4)Glc6S
In short: as §1

[4] = target: Fuc(a1-2)Gal(b1-4)GlcNAc
In short: as §1

[5] = target: Fuc(a1-2)Gal(b1-4)GlcNAc(b1-2)Man(a1-3)[Fuc(a1-2)Gal(b1-4)GlcNAc(b1-2)Man(a1-6)]Man(b1-4)GlcNAc(b1-4)[Fuc(a1-6)]GlcNAc
In short: as §1

[6] = target: Fuc(a1-2)Gal(b1-4)GlcNAc(b1-6)GalNAc
In short: as §1

[7] = target: Fuc(a1-2)Gal(b1-4)[Fuc(a1-3)]GlcNAc(b1-3)GalNAc
In short: as §1

[8] = target: Fuc(a1-2)Gal3S(b1-4)GlcNAc
In short: as §1

[9] = target: Fuc(a1-2)[Gal(a1-3)]Gal(b1-3)GlcNAc(b1-3)GalNAc
In short: as §1

[10] = target: Fuc(a1-2)[Gal(a1-3)]Gal(b1-4)GlcNAc(b1-2)Man(a1-3)[Fuc(a1-2)[Gal(a1-3)]Gal(b1-4)GlcNAc(b1-2)Man(a1-6)]Man(b1-4)GlcNAc(b1-4)[Fuc(a1-6)]GlcNAc
In short: as §1

[11] = target: Fuc(a1-2)[GalNAc(a1-3)]Gal(b1-3)GlcNAc(b1-2)Man(a1-3)[Fuc(a1-2)[GalNAc(a1-3)]Gal(b1-3)GlcNAc(b1-2)Man(a1-6)]Man(b1-4)GlcNAc(b1-4)[Fuc(a1-6)]GlcNAc
In short: as §1

[12] = target: Fuc(a1-2)[GalNAc(a1-3)]Gal(b1-4)GlcNAc(b1-2)Man(a1-3)[Fuc(a1-2)[GalNAc(a1-3)]Gal(b1-4)GlcNAc(b1-2)Man(a1-6)]Man(b1-4)GlcNAc(b1-4)[Fuc(a1-6)]GlcNAc
In short: as §1

[13] = target: Fuc(a1-2)[GalNAc(a1-3)]Gal(b1-4)GlcNAc(b1-3)Gal(b1-4)GlcNAc(b1-3)Gal(b1-4)GlcNAc
In short: as §1

[14] = target: Fuc(a1-2)[GalNAc(a1-3)]Gal(b1-4)[Fuc(a1-3)]GlcNAc(b1-3)GalNAc
In short: as §1

[15] = target: Fuc(a1-3)[Gal(b1-4)]GlcNAc(b1-2)Man(a1-3)[Fuc(a1-3)[Gal(b1-4)]GlcNAc(b1-2)Man(a1-6)]Man(b1-4)GlcNAc(b1-4)GlcNAc
In short: as §1

[16] = target: Fuc(a1-3)[GalNAc(b1-4)]GlcNAc6S
In short: as §1

[17] = target: Gal(a1-2)Gal
In short: as §1

[18] = target: Gal(a1-3)Gal(b1-4)[Fuc(a1-3)]GlcNAc
In short: as §1

[19] = target: Gal(b1-3)Gal
In short: as §1

[20] = target: Gal(b1-3)GalNAc(b1-3)Gal
In short: as §1

[21] = target: Gal(b1-3)GalNAc(b1-3)Gal(a1-4)Gal(b1-4)Glc
In short: as §1

[22] = target: Gal(b1-3)GlcNAc(a1-3)Gal(b1-4)GlcNAc
In short: as §1

[23] = target: Gal(b1-3)GlcNAc(b1-3)Gal(b1-4)GlcNAc(b1-2)[Gal(b1-3)GlcNAc(b1-3)Gal(b1-4)GlcNAc(b1-6)]Man(a1-6)[Gal(b1-3)GlcNAc(b1-3)Gal(b1-4)GlcNAc(b1-2)Man(a1-3)]Man(b1-4)GlcNAc(b1-4)[Fuc(a1-6)]GlcNAc
In short: as §1

[24] = target: Gal(b1-3)[Fuc(a1-4)]GlcNAc(b1-6)GalNAc
In short: as §1

[25] = target: Gal(b1-3)[Neu5Ac(a2-6)]GlcNAc(b1-4)Gal(b1-4)Glc
In short: as §1

[26] = target: Gal(b1-4)Glc
In short: as §1

[27] = target: Gal(b1-4)GlcNAc
In short: as §1

[28] = target: Gal(b1-4)GlcNAc(b1-2)Man(a1-3)[GlcNAc(b1-4)][Gal(b1-4)GlcNAc(b1-2)Man(a1-6)]Man(b1-4)GlcNAc(b1-4)GlcNAc
In short: as §1

[29] = target: Gal(b1-4)GlcNAc(b1-3)Gal(b1-3)GalNAc
In short: as §1

[30] = target: Gal3S(b1-4)Glc6S
In short: as §1

[31] = target: Gal6S(b1-4)Glc
In short: as §1

[32] = target: GlcNAc(b1-3)Gal(b1-4)Glc
In short: as §1

[33] = target: GlcNAc(b1-3)Gal(b1-4)GlcNAc(b1-3)Gal(b1-4)GlcNAc(b1-2)[GlcNAc(b1-3)Gal(b1-4)GlcNAc(b1-3)Gal(b1-4)GlcNAc(b1-6)]Man(a1-6)[GlcNAc(b1-3)Gal(b1-4)GlcNAc(b1-3)Gal(b1-4)GlcNAc(b1-2)Man(a1-3)]Man(b1-4)GlcNAc(b1-4)[Fuc(a1-6)]GlcNAc
In short: as §1

[34] = target: GlcNAc(b1-3)Gal(b1-4)GlcNAc(b1-3)Gal(b1-4)GlcNAc(b1-3)Gal(b1-4)GlcNAc(b1-2)[GlcNAc(b1-3)Gal(b1-4)GlcNAc(b1-3)Gal(b1-4)GlcNAc(b1-3)Gal(b1-4)GlcNAc(b1-6)]Man(a1-6)[GlcNAc(b1-3)Gal(b1-4)GlcNAc(b1-3)Gal(b1-4)GlcNAc(b1-3)Gal(b1-4)GlcNAc(b1-2)Man(a1-3)]Man(b1-4)GlcNAc(b1-4)[Fuc(a1-6)]GlcNAc
In short: as §1

[35] = target: GlcNAc(b1-3)Gal(b1-4)GlcNAc(b1-3)Gal(b1-4)GlcNAc(b1-3)Gal(b1-4)GlcNAc(b1-3)Gal(b1-4)GlcNAc(b1-2)[GlcNAc(b1-3)Gal(b1-4)GlcNAc(b1-3)Gal(b1-4)GlcNAc(b1-3)Gal(b1-4)GlcNAc(b1-3)Gal(b1-4)GlcNAc(b1-6)]Man(a1-6)[GlcNAc(b1-3)Gal(b1-4)GlcNAc(b1-3)Gal(b1-4)GlcNAc(b1-3)Gal(b1-4)GlcNAc(b1-3)Gal(b1-4)GlcNAc(b1-2)Man(a1-3)]Man(b1-4)GlcNAc(b1-4)[Fuc(a1-6)]GlcNAc
In short: as §1

[36] = target: GlcNAc(b1-3)GalNAc
In short: as §1

[37] = target: GlcNAc(b1-3)[GlcNAc(b1-6)]Gal(b1-4)GlcNAc
In short: as §1

[38] = target: Man(a1-2)Man(a1-3)[Man(a1-2)Man(a1-6)]Man
In short: as §1

[39] = target: Man(a1-3)[Man(a1-6)]Man(b1-4)GlcNAc(b1-4)[Fuc(a1-6)]GlcNAc
In short: as §1

[40] = target: Neu5Ac(a2-3)Gal(b1-3)GlcNAc(b1-2)Man(a1-3)[GlcNAc(b1-4)][Neu5Ac(a2-3)Gal(b1-3)GlcNAc(b1-2)Man(a1-6)]Man(b1-4)GlcNAc(b1-4)GlcNAc
In short: as §1

[41] = target: Neu5Ac(a2-3)Gal(b1-4)GlcNAc
In short: as §1

[42] = target: Neu5Ac(a2-3)Gal(b1-4)GlcNAc(b1-2)Man(a1-3)[Neu5Ac(a2-6)Gal(b1-4)GlcNAc(b1-2)Man(a1-6)]Man(b1-4)GlcNAc(b1-4)GlcNAc
In short: as §1

[43] = target: Neu5Ac(a2-3)Gal(b1-4)GlcNAc(b1-2)[Neu5Ac(a2-3)Gal(b1-4)GlcNAc(b1-4)]Man(a1-3)[GlcNAc(b1-4)][Neu5Ac(a2-3)Gal(b1-4)GlcNAc(b1-2)[Neu5Ac(a2-3)Gal(b1-4)GlcNAc(b1-6)]Man(a1-6)]Man(b1-4)GlcNAc(b1-4)GlcNAc
In short: as §1

[44] = target: Neu5Ac(a2-3)[GalNAc(b1-4)]Gal(b1-4)GlcNAc(b1-3)GalNAc
In short: as §1

[45] = target: Neu5Ac(a2-6)Gal(b1-4)GlcNAc(b1-3)Gal(b1-4)GlcNAc(b1-2)Man(a1-3)[Neu5Ac(a2-6)Gal(b1-4)GlcNAc(b1-3)Gal(b1-4)GlcNAc(b1-2)Man(a1-6)]GalNAc
In short: as §1

[46] = target: Neu5Ac(a2-6)Gal(b1-4)GlcNAc(b1-3)Gal(b1-4)GlcNAc(b1-3)Gal(b1-4)GlcNAc
In short: as §1

[47] = target: Neu5Ac(a2-6)Gal(b1-4)GlcNAc(b1-3)Gal(b1-4)GlcNAc(b1-3)Gal(b1-4)GlcNAc(b1-2)Man(a1-3)[Neu5Ac(a2-6)Gal(b1-4)GlcNAc(b1-3)Gal(b1-4)GlcNAc(b1-3)Gal(b1-4)GlcNAc(b1-2)Man(a1-6)]GalNAc
In short: as §1

[48] = target: Neu5Ac(a2-6)Gal(b1-4)GlcNAc(b1-3)Gal(b1-4)[Fuc(a1-3)]GlcNAc(b1-3)Gal(b1-4)[Fuc(a1-3)]GlcNAc
In short: as §1

[49] = target: Neu5Ac(a2-6)Gal(b1-4)GlcNAc(b1-6)[Gal(b1-3)GlcNAc(b1-3)]Gal(b1-4)Glc
In short: as §1

[50] = target: Neu5Ac(a2-6)GlcNAc(b1-4)GlcNAc(b1-4)GlcNAc
In short: as §1

[51] = target: Neu5Ac(a2-8)Neu5Ac(a2-3)Gal(b1-3)GalNAc(b1-4)[Neu5Ac(a2-8)Neu5Ac(a2-3)]Gal(b1-4)Glc
In short: as §1

[52] = target: Neu5Ac9Ac(a2-6)Gal(b1-4)GlcNAc
In short: as §1

B1: Epa8 (Candida glabrata) (protein)
chain: MGSSHHHHHHSSGLVPRGSHMASSRALSDYPLGCSPLLGTKLTPGLSMELYEYPLDNHGIGPHCWDPAYLNPEYPRTGFESHKLIGTAQNVMSLNFEHRTQDCHVEFSNLPASFNFPDQITLTNFTMLLYGYFKPKESGRYRFHMEADDLLLMNLGAGNAFDCCAHEATRNNLGDYIAYDIWAGTRKDVEVFLEKEVFYPLRLFFNNRDGRAALDFSYYLNGATEPGTDIPELLFSLPDGESCPAYI
[1]
  glycan array binding signal (z-score): 0.141
[2]
  glycan array binding signal (z-score): 4.2
[3]
  glycan array binding signal (z-score): 0.004
[4]
  glycan array binding signal (z-score): -0.45
[5]
  glycan array binding signal (z-score): -0.33
[6]
  glycan array binding signal (z-score): 0.724
[7]
  glycan array binding signal (z-score): 2.63
[8]
  glycan array binding signal (z-score): -0.437
[9]
  glycan array binding signal (z-score): 0.166
[10]
  glycan array binding signal (z-score): 0.03
[11]
  glycan array binding signal (z-score): 0.09
[12]
  glycan array binding signal (z-score): 0.443
[13]
  glycan array binding signal (z-score): 0.493
[14]
  glycan array binding signal (z-score): 3.16
[15]
  glycan array binding signal (z-score): -0.093
[16]
  glycan array binding signal (z-score): -0.401
[17]
  glycan array binding signal (z-score): -0.54
[18]
  glycan array binding signal (z-score): -0.506
[19]
  glycan array binding signal (z-score): 0.171
[20]
  glycan array binding signal (z-score): -0.026
[21]
  glycan array binding signal (z-score): 0.394
[22]
  glycan array binding signal (z-score): 1.57
[23]
  glycan array binding signal (z-score): 2.13
[24]
  glycan array binding signal (z-score): 2.52
[25]
  glycan array binding signal (z-score): -0.392
[26]
  glycan array binding signal (z-score): -1.15
[27]
  glycan array binding signal (z-score): -0.292
[28]
  glycan array binding signal (z-score): -1.47
[29]
  glycan array binding signal (z-score): -1.06
[30]
  glycan array binding signal (z-score): 0.684
[31]
  glycan array binding signal (z-score): 0.199
[32]
  glycan array binding signal (z-score): -0.331
[33]
  glycan array binding signal (z-score): 3.86
[34]
  glycan array binding signal (z-score): 3
[35]
  glycan array binding signal (z-score): 2.23
[36]
  glycan array binding signal (z-score): -0.661
[37]
  glycan array binding signal (z-score): 0.492
[38]
  glycan array binding signal (z-score): -0.246
[39]
  glycan array binding signal (z-score): 2.33
[40]
  glycan array binding signal (z-score): 1.49
[41]
  glycan array binding signal (z-score): -0.315
[42]
  glycan array binding signal (z-score): 0.195
[43]
  glycan array binding signal (z-score): -0.346
[44]
  glycan array binding signal (z-score): 0.105
[45]
  glycan array binding signal (z-score): 2.31
[46]
  glycan array binding signal (z-score): -0.084
[47]
  glycan array binding signal (z-score): 3.31
[48]
  glycan array binding signal (z-score): -0.491
[49]
  glycan array binding signal (z-score): -0.638
[50]
  glycan array binding signal (z-score): -0.271
[51]
  glycan array binding signal (z-score): 0.256
[52]
  glycan array binding signal (z-score): -0.4
